For nine molecules, outcome and AC50 results are on record in PubChem BioAssay (EPA / NIEHS).

A structure can be active in one record and inactive in another. Activity calls are given as the source filed them. The calls were made as follows: active = hit-call score of the fitted dose curve at least 0.9, where 1 is the maximum; inactive = score below 0.9.

Assay [1] can be described thus: APR_HepG2_P-H2AX_72hr: Apredica 72-hour HepG2 Assay for H2AX Phosphorylation (AID 2282916).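 Also: phospho-histone H2A.x immunostain intensity per cell marking DNA damage.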 The note with it: imaging, actives raise or lower the signal. In short, it runs like this: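 HepG2 human liver cells were exposed for 72 hr to compounds at 0.39–200 uM (10 concentrations, duplicate per plate) in 0.5% v/v DMSO. Fixed, permeabilized cells were immunolabeled for phospho-histone H2A.x with Hoechst 33342 and imaged by HCS fluorescence; bidirectional fit versus DMSO.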

Assay [2] is described as follows: APR_HepG2_P-H2AX_24hr: Apredica 24-hour HepG2 Assay for H2AX Phosphorylation (AID 2282920). The note with it: high-content imaging, actives raise or lower the signal. The procedure, abridged: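 High-content imaging of phospho-histone H2A.x immunofluorescence, nuclei counterstained with Hoechst 33342, in fixed HepG2 cells. Compounds ran 0.39–200 uM in duplicate for 24 h, final DMSO 0.5%. Signal change fitted both directions against DMSO.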

Assay [3] is described as follows: APR_HepG2_StressKinase_72hr: Apredica 72-hour HepG2 Assay for Stress Kinase (AID 2282921). The following applies: HepG2 stress kinase (phospho-c-Jun) imaging, actives raise or lower the signal. In short, it runs like this:
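Cells were exposed for 72 h to ten concentrations (0.39–200 uM, duplicate) at 0.5% v/v DMSO final, then fixed with 3.7% formaldehyde, permeabilized and immunostained for phospho-c-Jun (Cy3 secondary) with Hoechst nuclear counterstain.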

Assay [4] is described as follows: APR_HepG2_StressKinase_24hr: Apredica 24-hour HepG2 Assay for Stress Kinase (AID 2282922). The note with it: HepG2 stress kinase (phospho-c-Jun) imaging, actives raise or lower the signal. The procedure, abridged:
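HepG2 cells exposed 24 h to 0.39–200 uM compound in duplicate (0.5% v/v DMSO final). Cells fixed in 3.7% formaldehyde, permeabilized and immunostained for phospho-c-Jun; read by high-content fluorescence imaging, fitted bidirectionally against DMSO.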

Assay [5] is described as follows: APR_HepG2_NuclearSize_72hr: Apredica 72-hour HepG2 Assay for Nuclear Size (AID 2282925). The note with it: high-content imaging, actives raise or lower the signal. In short, it runs like this: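 HepG2 cells dosed 72 h at 0.39–200 uM (10 concentrations, duplicate) in 0.5% v/v DMSO final. Fixed, Hoechst 33342-stained nuclei imaged; nuclear diameter measured by automated image analysis. Bidirectional fit versus DMSO.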

The nature of assay [6]: ATG_CRE_CIS: Attagene CIS-FACTORIAL HepG2 Assay for human cAMP Responsive Element (CRE) binding protein 3 (AID 2282926). The following applies: HepG2 CRE cis-reporter, Attagene multiplexed mRNA; actives raise or lower the signal. The procedure, abridged: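 Multiplexed transcription-unit reporters transfected into HepG2; 24 h dosing; RT-PCR/capillary electrophoresis fluorescence read-out; bidirectional fit vs DMSO.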

Assay [7] concerns the target CCAAT/enhancer-binding protein beta (Homo sapiens) (UniProt P17676). In words: ATG_C_EBP_CIS: Attagene CIS-FACTORIAL HepG2 Assay for human CCAAT/Enhancer Binding Protein (C/EBP) beta (AID 2282927). The note with it: HepG2 Attagene cis-factorial transcription factor reporter; actives raise or lower the signal. In short, it runs like this:
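HepG2 transiently transfected with multiplexed reporter units under cis-regulatory promoters reporting endogenous C/EBPb activity. After 24 h exposure, reporter mRNA assayed by RT-PCR, fluorescent labelling, HpaI digestion and capillary electrophoresis; bidirectional fitting versus DMSO.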

A short description of assay [8]: ATG_CMV_CIS: Attagene CIS-FACTORIAL HepG2 Assay for human CMV (Internal Marker) (AID 2282928).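 Also: endpoint acts as a background internal control marker rather than a target.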 The note with it: HepG2 CMV promoter reporter, transcription factor profiling; actives raise or lower the signal. In short, it runs like this: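 CMV internal-marker background readout in transiently transfected HepG2 cells bearing cis-regulated reporter units. Reporter mRNA is measured 24 h after dosing by RT-PCR and capillary electrophoresis, with bidirectional fitting against DMSO.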

The target of assay [9] is Aryl hydrocarbon receptor (Homo sapiens) (UniProt P35869). The assay is described as follows: ATG_Ahr_CIS: Attagene CIS-FACTORIAL HepG2 Assay for human Aryl Hydrocarbon Receptor (Ahr) (AID 2282930). The note with it: HepG2 AhR cis-factorial reporter transcription; actives raise or lower the signal. The procedure, abridged: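 HepG2 cells transiently transfected with cis-element-driven multiplexed reporter units; endogenous AhR activity read as reporter mRNA 24 h after dosing, via RT-PCR, 6-FAM labelling, HpaI digestion and capillary electrophoresis. Bidirectional fit relative to DMSO.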
Chain of Aryl hydrocarbon receptor (Homo sapiens) (P35869 whole entry, looked up): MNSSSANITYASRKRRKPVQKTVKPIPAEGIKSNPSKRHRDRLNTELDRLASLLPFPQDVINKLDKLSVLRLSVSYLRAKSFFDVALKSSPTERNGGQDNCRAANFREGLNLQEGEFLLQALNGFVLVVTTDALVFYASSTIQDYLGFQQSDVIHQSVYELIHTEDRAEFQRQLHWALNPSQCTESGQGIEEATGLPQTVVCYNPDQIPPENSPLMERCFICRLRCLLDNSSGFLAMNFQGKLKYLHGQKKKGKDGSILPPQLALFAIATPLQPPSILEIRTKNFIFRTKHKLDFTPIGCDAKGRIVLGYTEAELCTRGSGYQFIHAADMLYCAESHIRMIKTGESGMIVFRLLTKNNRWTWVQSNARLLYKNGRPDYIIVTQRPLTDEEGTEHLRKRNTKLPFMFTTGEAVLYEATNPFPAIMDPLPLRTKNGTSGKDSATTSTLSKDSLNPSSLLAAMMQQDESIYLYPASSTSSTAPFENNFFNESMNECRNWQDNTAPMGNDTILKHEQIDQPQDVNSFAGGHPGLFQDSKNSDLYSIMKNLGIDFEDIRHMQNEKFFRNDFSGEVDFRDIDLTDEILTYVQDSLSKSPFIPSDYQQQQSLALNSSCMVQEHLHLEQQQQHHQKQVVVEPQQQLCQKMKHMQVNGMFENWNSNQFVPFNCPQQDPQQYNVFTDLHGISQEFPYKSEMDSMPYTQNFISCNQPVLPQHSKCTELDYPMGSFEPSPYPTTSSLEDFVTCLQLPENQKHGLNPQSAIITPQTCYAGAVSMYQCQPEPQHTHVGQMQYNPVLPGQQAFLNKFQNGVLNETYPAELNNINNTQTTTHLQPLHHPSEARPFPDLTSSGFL

A short description of assay [10]: ATG_AP_2_CIS: Attagene CIS-FACTORIAL HepG2 Assay for human Activator Protein 2 (AP-2) (AID 2282932). The note with it: HepG2 AP-2 cis-reporter, Attagene transcription factor profiling; actives raise or lower the signal. The procedure, abridged:
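Multiplexed mRNA reporter assay in HepG2: cis-regulated units report endogenous factor activity after 24 h treatment. Fluorescence from capillary electrophoresis of RT-PCR products gives the signal, with DMSO as baseline.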

Assay [11] can be described thus: ATG_BRE_CIS: Attagene CIS-FACTORIAL HepG2 Assay for human Bone Morphogenetic Protein (BMP) Response Element (BRE) (AID 2282933). The note with it: HepG2 BMP response element reporter, Attagene transcription factor profiling; actives raise or lower the signal. The procedure, abridged: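 After a 24 h chemical treatment, transiently transfected HepG2 cells were lysed for RNA; reporter transcripts were quantified by fluorescent RT-PCR and capillary electrophoresis, normalised to DMSO.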

Assay [12] concerns the target Retinoic acid receptor alpha (Homo sapiens) (UniProt P10276). In words: ATG_DR5_RAR_CIS: Attagene CIS-FACTORIAL HepG2 Assay for human Retinoic Acid Receptor Alpha (RARE), DR5 submotif (AID 2282934).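 As to AC50: reporter responds to endogenous RAR alpha beta and gamma in HepG2 not RARA alone.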 The note with it: HepG2 Attagene cis-factorial RARE DR5 reporter, mRNA; actives raise or lower the signal. In short, it runs like this: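 HepG2 cells transiently transfected with multiplexed reporter units; DR5 cis-element drives reporter through endogenous transcription factors. After 24 h dosing, reporter mRNA quantified by RT-PCR, fluorescent labeling, HpaI digestion and capillary electrophoresis; bidirectional fitting versus DMSO.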

Assay [13] deals with Transcription factor E2F1 (Homo sapiens) (UniProt Q01094). In words: ATG_E2F_CIS: Attagene CIS-FACTORIAL HepG2 Assay for human E2F Transcription Factor 1 (AID 2282935). The note with it: HepG2 Attagene cis-reporter, E2F reporter RNA transcripts; actives raise or lower the signal. The procedure, abridged: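 Measures reporter transcript levels via RT-PCR with capillary electrophoresis detection in HepG2 cells harboring cis-regulated reporter units; 24 h post-dose; bidirectional curve fitting with DMSO as baseline.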
Chain of Transcription factor E2F1 (Homo sapiens) (Q01094 whole entry, looked up): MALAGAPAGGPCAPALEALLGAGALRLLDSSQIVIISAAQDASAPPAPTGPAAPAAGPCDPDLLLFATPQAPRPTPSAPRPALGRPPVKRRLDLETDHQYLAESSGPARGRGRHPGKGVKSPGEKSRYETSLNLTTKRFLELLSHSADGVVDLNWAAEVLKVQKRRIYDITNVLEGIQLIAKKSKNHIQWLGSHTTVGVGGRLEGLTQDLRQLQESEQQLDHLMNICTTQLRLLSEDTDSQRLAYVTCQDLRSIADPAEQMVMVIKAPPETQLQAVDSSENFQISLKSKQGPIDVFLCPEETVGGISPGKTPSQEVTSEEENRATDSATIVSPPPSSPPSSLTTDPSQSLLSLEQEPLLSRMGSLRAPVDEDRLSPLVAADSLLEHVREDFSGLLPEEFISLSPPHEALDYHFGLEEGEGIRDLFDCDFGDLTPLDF

The nature of assay [14]: ATG_E_Box_CIS: Attagene CIS-FACTORIAL HepG2 Assay for human Enhancer Box (E-box) (AID 2282936). The following applies: HepG2 E-box cis-reporter transcription, actives raise or lower the signal. The procedure, abridged: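 First, HepG2 cells receive multiple cis-regulated reporter constructs by transient transfection. Next, chemicals are applied for 24 h. Finally, reporter mRNA is quantified via RT-PCR and capillary electrophoresis, with DMSO as baseline.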

Assay [15] in a line: ATG_DR4_LXR_CIS: Attagene CIS-FACTORIAL HepG2 Assay for human Liver X Receptor (LXR), DR4 submotif (AID 2282929). The note with it: HepG2 Attagene DR4 cis-reporter, mRNA transcription; actives raise or lower the signal. The procedure, abridged:
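After transient transfection with multiplexed cis-promoter reporter units, HepG2 cells received test chemicals for 24 h. Reporter mRNA induction, detected by fluorescence after RT-PCR and capillary electrophoresis, was scored relative to DMSO.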

The nature of assay [16]: ATG_AP_1_CIS: Attagene CIS-FACTORIAL HepG2 Assay for human Activator Protein 1 (AP-1) (AID 2282931). The following applies: HepG2 Attagene cis-factorial AP-1 reporter mRNA; actives raise or lower the signal. The procedure, abridged:
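After 24 h incubation with test chemical, RNA from transfected HepG2 cells was reverse-transcribed, amplified, fluorescently labelled and digested before capillary electrophoresis. Reporters were driven by cis-regulatory promoters; activity fitted bidirectionally versus DMSO.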

A short description of assay [17]: APR_HepG2_MitoMembPot_72hr: Apredica 72-hour HepG2 Assay for Mitochondrial Membrane Potential (AID 2282917). The following applies: imaging, actives raise or lower the signal. In short, it runs like this: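 HepG2 cells dosed 72 hr with compound at 0.39–200 uM in duplicate, 0.5% v/v DMSO final. Mitochondria stained with 250 nM MitoTracker Red CMXRos for 30 min before formaldehyde fixation, imaged by high-content fluorescence; bidirectional fit versus DMSO.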

A short description of assay [18]: APR_HepG2_MitoticArrest_72hr: Apredica 72-hour HepG2 Assay for Mitotic Arrest (AID 2282918). The note with it: high-content imaging, actives raise or lower the signal. In short, it runs like this: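 High-content imaging of fixed human HepG2 cells after 72 h compound exposure (0.39–200 uM, duplicates, 0.5% DMSO); mitotic arrest scored from phospho-histone H3 and nuclear Hoechst staining relative to DMSO.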

Assay [19] is described as follows: APR_HepG2_p53Act_72hr: Apredica 72-hour HepG2 Assay for p53 Activation (AID 2282923).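 Also: average cellular p53 protein immunofluorescence intensity in HepG2 cells.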 The note with it: high-content imaging, actives raise or lower the signal. In short, it runs like this: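 Cells were dosed for 72 hr with compounds at 0.39–200 uM in duplicate (final DMSO 0.5% v/v), then fixed in 3.7% formaldehyde, permeabilized with Triton X-100 and immunostained for p53 (Cy5) with Hoechst 33342 nuclear counterstain.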

Assay [20] can be described thus: APR_HepG2_MitoMass_72hr: Apredica 72-hour HepG2 Assay for Mitochondrial Mass (AID 2282924).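 Also: MitoTracker Red CMXRos stain intensity per cell imaged as mitochondrial mass.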 The note with it: high-content imaging, actives raise or lower the signal. In short, it runs like this:
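HepG2 cells dosed 72 hr at 0.39–200 uM (0.5% DMSO), in duplicate. MitoTracker Red CMXRos 250 nM loaded 30 min before formaldehyde fixation; high-content fluorescence imaging, bidirectional fit versus DMSO.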

Chain of Retinoic acid receptor alpha (Homo sapiens) (P10276 whole entry, looked up): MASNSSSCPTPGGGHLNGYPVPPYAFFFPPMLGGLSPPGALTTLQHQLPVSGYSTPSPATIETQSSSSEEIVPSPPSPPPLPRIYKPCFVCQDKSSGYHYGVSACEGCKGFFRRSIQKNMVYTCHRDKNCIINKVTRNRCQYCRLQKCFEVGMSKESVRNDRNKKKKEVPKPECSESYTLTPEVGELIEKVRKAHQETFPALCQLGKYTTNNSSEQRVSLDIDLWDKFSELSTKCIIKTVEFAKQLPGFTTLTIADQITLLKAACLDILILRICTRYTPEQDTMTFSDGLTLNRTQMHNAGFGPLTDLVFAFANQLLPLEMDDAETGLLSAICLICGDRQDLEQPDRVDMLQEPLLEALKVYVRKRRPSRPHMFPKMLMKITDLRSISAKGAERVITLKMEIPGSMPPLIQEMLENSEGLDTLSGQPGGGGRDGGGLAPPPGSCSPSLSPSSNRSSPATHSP
Chain of CCAAT/enhancer-binding protein beta (Homo sapiens) (P17676 whole entry, looked up): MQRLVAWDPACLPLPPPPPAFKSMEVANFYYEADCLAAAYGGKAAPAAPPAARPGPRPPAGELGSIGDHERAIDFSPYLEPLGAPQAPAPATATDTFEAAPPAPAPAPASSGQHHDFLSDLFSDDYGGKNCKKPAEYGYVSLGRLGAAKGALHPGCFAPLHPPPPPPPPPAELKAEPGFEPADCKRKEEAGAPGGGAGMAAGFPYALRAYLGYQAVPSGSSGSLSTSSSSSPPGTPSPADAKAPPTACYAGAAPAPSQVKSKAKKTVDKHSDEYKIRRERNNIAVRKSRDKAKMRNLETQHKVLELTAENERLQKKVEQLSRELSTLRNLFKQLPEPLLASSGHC

On to `COc1ccccc1N`, for which the outcome in assay [1], in assay [2], in [3], in assay [4], in [5] and in assay [6] was inactive. The outcome in assay [7], in assay [8], in [9], in assay [10], in assay [11] and in assay [12] was inactive. For the same molecule, the molecule was classed as inactive in assay [13] and in assay [14]. Besides, the AC50 in assay [9] is 78.3 µM (active).

Consider `COCC(=O)N(c1c(C)cccc1C)[C@H](C)C(=O)OC`, for which the molecule was called inactive in assay [6], in [7], in assay [8], in assay [15], in [9] and in assay [16]. The molecule was called inactive in assay [10], in assay [11], in assay [12], in assay [13] and in [14].

With `Nc1ccc(Br)cc1`, the outcome in assay [6], in assay [7], in assay [8], in assay [15], in [16] and in [10] was inactive. For the same molecule, the outcome in assay [11], in [12], in assay [13] and in [14] was inactive. Moreover, in assay [9], the AC50 is 25.4 µM (active).

In the case of `Oc1c(Cl)cc(Cl)cc1Cl`, the call in [1], in [17], in [2], in assay [3], in assay [4] and in assay [19] was inactive. Moreover, the molecule was called inactive in assay [20], in [8], in assay [10], in assay [11] and in assay [14]. Further, the AC50 in assay [18] was 50 µM (active); in [9], 62.3 µM (active).

Regarding `O=NN1CCCCCC1`, the molecule was called inactive in [6], in assay [7], in assay [8], in assay [15], in [9] and in assay [16]. In addition, the molecule was called inactive in assay [10], in [11], in [12], in assay [13] and in assay [14].

Take `[Cl][Sn]([c]1ccccc1)([c]1ccccc1)[c]1ccccc1`: the AC50 in assay [6] was 0.367 µM (active); in assay [15], 0.67 µM (active); in [9] it was 1.09 µM (active); in assay [10], 0.503 µM (active); in assay [12], 0.227 µM (active); in [14], 0.252 µM (active). Moreover, the result in assay [7], in assay [8], in assay [16], in [11] and in assay [13] was inactive.

On to `N#Cc1cccnc1`, for which the molecule was called inactive in [1], in assay [17], in assay [18], in assay [2], in assay [3] and in assay [4]. The call in assay [20], in [5], in [6], in [7], in assay [8] and in assay [9] was inactive. The result in assay [16], in [10], in assay [11], in [13] and in assay [14] was inactive.

Take `Clc1cccc(Cl)c1`: the molecule was classed as inactive in assay [1], in assay [17], in assay [18], in assay [2], in assay [3] and in [4]. The molecule was classed as inactive in assay [20], in [5], in assay [6], in assay [7], in [8] and in assay [15]. For the same molecule, the outcome in assay [9], in [16], in [10], in assay [11], in [12] and in assay [13] was inactive. The result in assay [14] was inactive.

Regarding `CCCCCCCCCCCCc1cccc(S(=O)(=O)O)c1`, the outcome in assay [1], in [17], in [18], in assay [2], in assay [3] and in [4] was inactive. Moreover, the result in assay [20], in assay [5], in [6], in assay [7], in [8] and in [16] was inactive. Moreover, the outcome in assay [10], in [11], in assay [13] and in assay [14] was inactive. Moreover, the figures for the AC50 in assay [15] and in assay [12] were 30 µM (active) and 39.8 µM (active), respectively.

A word on the AC50: it is the concentration at which the activity in the assay is half-maximal.
